# Measurements taken from PubChem BioAssay.
# The source made the active and inactive calls.
# Legend:
# [1] = system: Plasmodium falciparum Sir2 (PF13_0152, Sir2A); assay: pfSir2 binders on small-molecule microarrays, primary screen, biochemical, small-molecule microarray, 635 nm fluorescence (AID 1098); details: small-molecule microarray binding, fluorescence 635 nm; higher = more signal;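 also: score merges spot fluorescence intensity with its signal-to-noise ratio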
# [2] = small-molecule microarray binders of probe aDKK1, primary screen, biochemical, biotinylated probe, 635/667 nm fluorescence (AID 1099); details: higher = more signal;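 also: score merges 667nm spot fluorescence with signal to noise across triplicate slides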
# [3] = small-molecule microarray binders of probe aCHRDL2, primary screen, biochemical, biotinylated probe, 635/667 nm fluorescence (AID 1100); details: higher = more signal
# [4] = splicing luciferase reporter signal modulators, primary screen, spliceosome inhibition project, cell-based, HEK293, splice +/- reporter (AID 1101); details: luminescence, 24 h, higher = more signal, called active from +8 up or from −8 down;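 also: HEK293 cells carrying a splicing-competent luciferase reporter gene; test concentration not given here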
# [5] = target: Fibroblast growth factor 10 (Homo sapiens) (UniProt O15520); assay: FGF10 binders on small-molecule microarrays, primary screen, biochemical, small-molecule microarray, 635 nm fluorescence (AID 1102); details: FGF10 binding, fluorescence 635 nm, higher = more signal
# Chain of Fibroblast growth factor 10 (Homo sapiens) (O15520 whole entry, looked up): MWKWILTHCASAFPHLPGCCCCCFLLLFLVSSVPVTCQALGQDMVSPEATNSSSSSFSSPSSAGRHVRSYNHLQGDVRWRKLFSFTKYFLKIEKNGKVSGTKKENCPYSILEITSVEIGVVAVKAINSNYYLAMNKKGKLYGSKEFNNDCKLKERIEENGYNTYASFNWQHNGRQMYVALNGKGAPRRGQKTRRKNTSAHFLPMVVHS
# [6] = system: glycogen synthase kinase-3 (GSK3A per assay name; protocol says GSK3B); assay: GSK3 binders on small-molecule microarrays, primary screen, biochemical, small-molecule microarray, 635 nm fluorescence, GSK3A (AID 1103); details: small-molecule microarray binding, fluorescence 635 nm; higher = more signal; also: the record names both GSK3A and GSK3B
# [7] = target: Epidermal growth factor receptor (Homo sapiens) (UniProt P00533); assay: EGFR binders on small-molecule microarrays, primary screen, biochemical, small-molecule microarray, 635 nm fluorescence (AID 1104); details: EGFR binding, higher = more signal;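 also: score merges 667 nm emission intensity with spot signal to noise over triplicate slides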
# Chain of Epidermal growth factor receptor (Homo sapiens) (P00533 whole entry, looked up): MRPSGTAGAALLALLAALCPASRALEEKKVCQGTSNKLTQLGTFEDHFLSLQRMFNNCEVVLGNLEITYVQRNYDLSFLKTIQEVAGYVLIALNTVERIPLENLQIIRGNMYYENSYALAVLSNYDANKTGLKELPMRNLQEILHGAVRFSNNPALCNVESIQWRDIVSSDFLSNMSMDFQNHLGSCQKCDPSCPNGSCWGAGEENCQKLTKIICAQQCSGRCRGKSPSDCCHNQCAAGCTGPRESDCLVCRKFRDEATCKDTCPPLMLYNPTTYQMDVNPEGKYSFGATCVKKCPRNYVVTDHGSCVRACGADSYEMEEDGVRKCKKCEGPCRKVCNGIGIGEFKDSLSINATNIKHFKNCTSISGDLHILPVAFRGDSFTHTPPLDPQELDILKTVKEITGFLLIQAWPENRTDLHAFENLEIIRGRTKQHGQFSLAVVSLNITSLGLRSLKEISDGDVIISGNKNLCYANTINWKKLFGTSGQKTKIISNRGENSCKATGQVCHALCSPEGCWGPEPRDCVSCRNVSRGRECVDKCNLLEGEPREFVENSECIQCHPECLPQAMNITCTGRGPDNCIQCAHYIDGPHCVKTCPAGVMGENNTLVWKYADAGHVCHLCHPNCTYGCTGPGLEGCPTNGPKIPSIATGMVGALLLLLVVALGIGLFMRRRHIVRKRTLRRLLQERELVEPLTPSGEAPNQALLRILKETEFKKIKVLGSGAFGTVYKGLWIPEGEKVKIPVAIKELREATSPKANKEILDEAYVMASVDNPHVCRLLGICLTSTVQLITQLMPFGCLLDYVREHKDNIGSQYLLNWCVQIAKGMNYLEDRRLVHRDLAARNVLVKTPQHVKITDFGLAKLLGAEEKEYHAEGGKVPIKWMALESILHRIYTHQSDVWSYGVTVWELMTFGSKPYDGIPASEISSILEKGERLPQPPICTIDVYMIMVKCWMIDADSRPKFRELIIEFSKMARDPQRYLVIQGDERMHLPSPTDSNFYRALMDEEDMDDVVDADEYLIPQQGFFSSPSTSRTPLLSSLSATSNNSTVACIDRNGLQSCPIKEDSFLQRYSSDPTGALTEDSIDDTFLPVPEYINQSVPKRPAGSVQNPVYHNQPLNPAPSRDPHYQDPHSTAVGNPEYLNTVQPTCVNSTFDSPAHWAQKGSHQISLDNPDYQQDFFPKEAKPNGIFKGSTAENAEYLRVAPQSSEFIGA
# [8] = target: Follistatin-related protein 3 (Homo sapiens) (UniProt O95633); assay: FSTL3 binders on small-molecule microarrays, primary screen, biochemical, small-molecule microarray, 635 nm fluorescence (AID 1105); details: FSTL3 binding, higher = more signal;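 also: score merges emission near 667 nm and signal to noise per printed spot across three slides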
# Chain of Follistatin-related protein 3 (Homo sapiens) (O95633 whole entry, looked up): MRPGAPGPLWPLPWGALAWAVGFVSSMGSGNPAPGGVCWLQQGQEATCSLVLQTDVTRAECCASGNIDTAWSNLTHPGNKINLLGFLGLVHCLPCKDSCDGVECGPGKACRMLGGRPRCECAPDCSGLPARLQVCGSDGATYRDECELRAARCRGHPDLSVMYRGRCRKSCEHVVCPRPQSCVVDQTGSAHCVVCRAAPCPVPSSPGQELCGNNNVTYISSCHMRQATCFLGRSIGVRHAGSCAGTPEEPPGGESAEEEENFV
# [9] = target: Dickkopf-related protein 1 (Homo sapiens) (UniProt O94907); assay: DKK1 binders on small-molecule microarrays, primary screen, biochemical, small-molecule microarray, 635 nm fluorescence scan (AID 1106); details: DKK1 binding, higher = more signal;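 also: score merges emission near 667 nm with signal to noise over three replicate slides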
# Chain of Dickkopf-related protein 1 (Homo sapiens) (O94907 whole entry, looked up): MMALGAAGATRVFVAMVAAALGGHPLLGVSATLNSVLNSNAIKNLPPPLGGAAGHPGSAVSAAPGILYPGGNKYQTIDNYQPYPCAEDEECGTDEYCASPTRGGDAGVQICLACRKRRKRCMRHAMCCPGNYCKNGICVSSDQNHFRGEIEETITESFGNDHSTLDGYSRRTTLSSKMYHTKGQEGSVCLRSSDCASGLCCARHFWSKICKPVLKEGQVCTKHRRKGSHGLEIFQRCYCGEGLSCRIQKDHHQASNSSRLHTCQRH
# [10] = system: Inhibin beta A chain (activin A); assay: INHBA (activin A) binders on microarrays, primary screen, biochemical, small-molecule microarray, 635 nm fluorescence scan (AID 1107); details: small-molecule microarray binding, higher = more signal;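 also: mouse activin A protein probed at 4.33 µg/mL on printed slides; score merges bound-protein fluorescence near 667 nm with spot signal-to-noise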
# [11] = system: Human papillomavirus type 1a protein E7 (residues 44-93); assay: HPV1a E7 fragment binders on microarrays, primary screen, biochemical, small-molecule microarray, residues 44-93, 635 nm fluorescence (AID 1108); details: small-molecule microarray binding, fluorescence 635 nm; higher = more signal;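 also: E7 fragment applied at 1 µg/mL in TBST for 1 h at 4 C; score combines spot fluorescence with its signal to noise ratio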
# [12] = modulators of HCV replicon luciferase signal, primary screen, HCV replication inhibitor project, Huh7 cells, luciferase reporter (AID 1109); details: 48 h, higher = more signal;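 also: huh7 hepatoma cells harbouring a luciferase neomycin HCV replicon reporter; luciferase luminescence as measure of HCV replicon replication; test concentration not given here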
# [13] = target: Left-right determination factor 2 (Homo sapiens) (UniProt O00292); assay: LEFTY2 binders on small-molecule microarrays, primary screen, biochemical, small-molecule microarray, 635 nm fluorescence scan (AID 1110); details: LEFTY2 binding, higher = more signal
# Chain of Left-right determination factor 2 (Homo sapiens) (O00292 whole entry, looked up): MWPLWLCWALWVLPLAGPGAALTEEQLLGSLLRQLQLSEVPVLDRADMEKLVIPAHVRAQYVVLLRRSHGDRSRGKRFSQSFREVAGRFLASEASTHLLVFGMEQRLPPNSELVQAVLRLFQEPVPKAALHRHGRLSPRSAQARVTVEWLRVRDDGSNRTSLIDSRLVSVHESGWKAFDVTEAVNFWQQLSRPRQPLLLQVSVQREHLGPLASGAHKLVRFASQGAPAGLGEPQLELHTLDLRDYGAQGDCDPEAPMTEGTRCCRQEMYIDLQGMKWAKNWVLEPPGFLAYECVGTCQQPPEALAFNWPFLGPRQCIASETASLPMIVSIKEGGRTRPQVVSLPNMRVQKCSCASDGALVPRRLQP
# [14] = target: Calmodulin-1 (Homo sapiens) (UniProt P0DP23); assay: CALM1 binders on microarrays, EGTA buffer, profiling panel, biochemical, small-molecule microarray, Cy5-labelled CALM1 (AID 1111); details: Cy5-CALM1 binding fluorescence, higher = more signal;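 also: labelled calmodulin applied in Tris saline Tween buffer holding calcium plus EGTA and DTT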
# [15] = target: Calmodulin-1 (Homo sapiens) (UniProt P0DP23); assay: calcium-bound CALM1 binders on microarrays, profiling panel, artefact control for SMM control-protein annotation, biochemical, small-molecule microarray, Cy5-labelled CALM1, plus calcium (AID 1112); details: Cy5-CALM1 binding fluorescence, higher = more signal;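 also: score merges spot fluorescence with signal to noise from triplicate slides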
# [16] = small-molecule microarray binders of probe aWnt5a, primary screen, biochemical, biotinylated probe, 635/667 nm fluorescence (AID 1113); details: higher = more signal;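 also: score merges 667 nm fluorescence intensity with signal-to-noise per printed feature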
# [17] = small-molecule microarray binders of probe aShh, primary screen, biochemical, biotinylated probe, 635/667 nm fluorescence (AID 1114); details: higher = more signal;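 also: probe is biotin-labelled aShh protein from a stem cell growth factor screen; measures binding of labelled protein to compounds printed on the slide; score merges feature fluorescence at 667 nm with signal-to-noise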
# [18] = small-molecule microarray binders of probe aNog, primary screen, biochemical, biotinylated probe, 635/667 nm fluorescence (AID 1115); details: higher = more signal;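 also: probe is biotinylated aNog protein used at 0.15 µg/mL for 1 h at 4 C; z-score combines 667 nm fluorescence of each spot with its signal to noise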
# [19] = target: Torsin-1A-interacting protein 1 (Homo sapiens) (UniProt Q5JTV8); assay: LAP1 binders from COS7 cell lysate, primary screen, small-molecule microarray, 635/667 nm fluorescence (AID 1116); details: COS7-hLAP1 lysate binding, 635 nm fluorescence, higher = more signal
# Chain of Torsin-1A-interacting protein 1 (Homo sapiens) (Q5JTV8 whole entry, looked up): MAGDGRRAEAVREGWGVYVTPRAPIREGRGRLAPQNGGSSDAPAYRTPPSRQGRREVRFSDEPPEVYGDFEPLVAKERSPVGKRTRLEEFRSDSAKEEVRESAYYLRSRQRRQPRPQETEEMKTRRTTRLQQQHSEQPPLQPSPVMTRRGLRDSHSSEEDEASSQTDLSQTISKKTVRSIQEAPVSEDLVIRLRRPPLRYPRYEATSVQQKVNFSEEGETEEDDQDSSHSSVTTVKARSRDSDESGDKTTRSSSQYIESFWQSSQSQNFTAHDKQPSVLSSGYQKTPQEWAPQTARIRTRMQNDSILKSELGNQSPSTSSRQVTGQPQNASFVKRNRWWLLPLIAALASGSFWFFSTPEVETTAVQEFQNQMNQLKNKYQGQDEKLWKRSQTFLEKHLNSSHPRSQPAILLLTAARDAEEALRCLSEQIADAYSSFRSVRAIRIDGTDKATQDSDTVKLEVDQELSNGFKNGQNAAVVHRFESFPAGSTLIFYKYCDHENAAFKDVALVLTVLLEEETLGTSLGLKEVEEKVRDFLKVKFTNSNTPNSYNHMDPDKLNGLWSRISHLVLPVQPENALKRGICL
# [20] = target: Alpha-bungarotoxin (Bungarus multicinctus) (UniProt P60615); assay: alpha-bungarotoxin binders on microarray, profiling panel, artefact control for SMM control protein annotation, biochemical, small-molecule microarray, Alexa647 label, 635/667 nm fluorescence (AID 1117); details: alpha-BTX-A647 binding fluorescence, higher = more signal
# Chain of Alpha-bungarotoxin (Bungarus multicinctus) (P60615 whole entry, looked up): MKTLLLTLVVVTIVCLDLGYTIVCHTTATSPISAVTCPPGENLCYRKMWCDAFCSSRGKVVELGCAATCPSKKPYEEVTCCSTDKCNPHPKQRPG
Structure (SMILES),composite z-score [1],composite z-score [2],composite z-score [3],z-score [4],composite z-score [5],composite z-score [6],composite z-score [7],composite z-score [8],composite z-score [9],composite z-score [10],composite z-score [11],z-score [12],composite z-score [13],composite z-score [14],composite z-score [15],composite z-score [16],composite z-score [17],composite z-score [18],composite z-score [19],composite z-score [20]
NC(=O)NCC#Cc1ccc2c(c1)[C@]1(C(=O)N2)[C@H](C(=O)Nc2nc3ccccc3s2)[C@H]2C(=O)O[C@H](c3ccccc3)[C@H](c3ccccc3)N2[C@@H]1c1ccccc1OCCO,1.23,1.83,-0.202,-0.137 (inactive),1.27,0.261,0.997,1.02,1.44,1.08,1.4,-1.33,0.235,1.23,0.579,0.312,-0.0773,2.12,-0.638,2.74
CC(C)=CCCC(C)=CC(O)C1C=CC2C(=O)N(C)C(=O)C2N1Nc1ccccc1 (stereo not given),0.854,0.473,0.55,3.04 (inactive),0.914,1.31,1.52,1.47,0.893,1.07,1.45,-2.28,0.457,1.99,0.73,0.0597,-0.0362,1.3,0.524,2.04
COCCOC(=O)N1C(=O)[C@@]2(c3cc(C#CCNC(N)=O)ccc31)[C@H](C(=O)Nc1nc3ccccc3s1)[C@H]1C(=O)O[C@H](c3ccccc3)[C@H](c3ccccc3)N1[C@@H]2c1ccc(OCCO)cc1,-0.112,0.92,0.795,-0.239 (inactive),1.11,0.755,0.373,0.963,1.15,0.542,1.26,-1.08,0.825,1.37,0.662,0.003,-0.382,-0.229,0.415,1.24
COCCOC(=O)N1C(=O)[C@@]2(c3ccccc31)[C@H](C(=O)N1CCc3cc(OC)c(OC)cc3C1)[C@H]1C(=O)O[C@H](c3ccccc3)[C@H](c3ccccc3)N1[C@@H]2c1ccc(OCCO)cc1,1.33,0.232,0.395,-1.27 (inactive),1.15,1.01,0.565,0.473,0.235,0.0475,1.02,-1.39,0.295,1.28,0.366,-0.147,-0.0863,0.495,1.05,0.663
[N-]=[N+]=NCc1ccccc1C[C@]1(C(=O)N2CCCCC2)N=C(c2ccc(OCCCO)cc2)O[C@H]1c1ccccc1N=[N+]=[N-],0.711,1.1,1.19,-1.01 (inactive),0.55,0.998,0.26,0.308,-0.5,1.36,1.41,-2.92,0.0928,1.43,0.587,0.171,0.417,1.03,1.85,1.45
C=CCOC(=O)[C@H]1[C@@H]2C(=O)O[C@@H](c3ccccc3)[C@@H](c3ccccc3)N2[C@@H](c2ccc(OCCOC(=O)[C@H]3C[C@H]4C(=O)N[C@@H](CCCCNC(C)=O)C(=O)N4[C@H]3c3cccc(OCCO)c3)cc2)[C@]12C(=O)Nc1ccccc12,1.42,-0.194,0.285,0.29 (inactive),1.31,1.32,0.674,0.775,0.824,0.134,1.36,-1.47,0.578,2.53,-0.0073,-0.101,0.13,0.0588,1.22,0.977
COc1cccc(-c2cccc(=O)o2)c1,1.37,0.956,0.513,0.742 (inactive),0.423,-0.21,0.482,0.148,0.143,1.15,-1.17,0.473,0.361,-0.753,-0.454,0.153,0.475,0.192,0.628,0.141
CN(C)C(=O)[C@]1(Cc2ccccc2N=[N+]=[N-])N=C(c2ccc(OCCCO)cc2)O[C@@H]1c1ccccc1N=[N+]=[N-],1.11,1.72,1.01,-0.727 (inactive),0.885,-0.0929,0.405,1.3,0.172,1.14,1.38,-2.69,0.116,1.7,0.497,-0.0179,0.0796,1.39,2.54,1.22
O=C(NCCO)C1=C[C@H](Oc2ccccc2I)[C@@H](O)[C@H](N(Cc2ccco2)C(=O)Cc2ccccc2)C1,-0.012,-0.223,-0.453,-0.0906 (inactive),0.556,0.349,0.508,0.468,0.431,0.497,-0.0509,0.807,0.51,-0.0916,-0.671,0.0057,-0.209,0.0129,0.591,-0.0333
COC(=O)C(CC#Cc1ccc2c(c1)[C@]1(C(=O)N2)[C@H](C(=O)Nc2nc3ccccc3s2)[C@H]2C(=O)O[C@H](c3ccccc3)[C@H](c3ccccc3)N2[C@@H]1c1ccc(O)cc1)C(=O)OC,1.18,0.381,0.454,-0.204 (inactive),1.28,1.29,0.642,1.4,0.829,0.381,1.45,-0.801,0.829,0.728,0.255,0.027,-0.0977,0.406,1.89,0.982
C=CCOC(=O)[C@H]1[C@@H]2C(=O)O[C@@H](c3ccccc3)[C@@H](c3ccccc3)N2[C@@H](c2ccc(OCCOC(=O)[C@H]3C[C@H]4C(=O)N[C@@H](CCCCN(C)C)C(=O)N4[C@H]3c3ccc(O)cc3)cc2)[C@]12C(=O)Nc1ccc(I)cc12,1.72,0.193,0.289,0.426 (inactive),1.31,1.32,0.741,1.41,0.849,1.29,1.4,-0.151,1.21,0.536,-0.62,0.114,0.275,1.14,1.64,0.864
